Reference: the supplement of paper PMC11732987, “Enantioselective OTUD7B fragment discovery through chemoproteomics screening and high-throughput optimisation” (Communications Chemistry, 2025)

Key:
Assay in all cases: log2 ratio of Biotin-Ahx-Ub-VS probe labelling (fragment/DMSO); higher = less target engagement (more negative = stronger competition), active = hit call of the paper (q ≤ 0.05, log2 ratio ≤ -1)
Settings in all cases: compound concentration: 200 uM; treatment time: 3 h
USP34 = USP34 (UniProt Q70CQ2)
Procedure, shortened: (§1)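 Labelled DUBs from HEK293T lysate were NeutrAvidin-enriched, digested with LysC and trypsin, and run by diaPASEF LC-MS/MS. Before that, each 495 µg sample in Tris/CHAPS/IGEPAL buffer with protease inhibitors was treated in triplicate with fragment at 200 µM or vehicle for 3 h, then with Biotin-Ahx-Ub-VS at 0.5 µM final for 1 h. Values are average log2 ratios of fragment over vehicle by unpaired t-test, based on global-median-normalised Spectronaut label-free quantities from proteins with ≥2 unique peptides.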

USP36 = molecular target: T1, USP36 (UniProt Q9P275)
T1 sequence (whole entry): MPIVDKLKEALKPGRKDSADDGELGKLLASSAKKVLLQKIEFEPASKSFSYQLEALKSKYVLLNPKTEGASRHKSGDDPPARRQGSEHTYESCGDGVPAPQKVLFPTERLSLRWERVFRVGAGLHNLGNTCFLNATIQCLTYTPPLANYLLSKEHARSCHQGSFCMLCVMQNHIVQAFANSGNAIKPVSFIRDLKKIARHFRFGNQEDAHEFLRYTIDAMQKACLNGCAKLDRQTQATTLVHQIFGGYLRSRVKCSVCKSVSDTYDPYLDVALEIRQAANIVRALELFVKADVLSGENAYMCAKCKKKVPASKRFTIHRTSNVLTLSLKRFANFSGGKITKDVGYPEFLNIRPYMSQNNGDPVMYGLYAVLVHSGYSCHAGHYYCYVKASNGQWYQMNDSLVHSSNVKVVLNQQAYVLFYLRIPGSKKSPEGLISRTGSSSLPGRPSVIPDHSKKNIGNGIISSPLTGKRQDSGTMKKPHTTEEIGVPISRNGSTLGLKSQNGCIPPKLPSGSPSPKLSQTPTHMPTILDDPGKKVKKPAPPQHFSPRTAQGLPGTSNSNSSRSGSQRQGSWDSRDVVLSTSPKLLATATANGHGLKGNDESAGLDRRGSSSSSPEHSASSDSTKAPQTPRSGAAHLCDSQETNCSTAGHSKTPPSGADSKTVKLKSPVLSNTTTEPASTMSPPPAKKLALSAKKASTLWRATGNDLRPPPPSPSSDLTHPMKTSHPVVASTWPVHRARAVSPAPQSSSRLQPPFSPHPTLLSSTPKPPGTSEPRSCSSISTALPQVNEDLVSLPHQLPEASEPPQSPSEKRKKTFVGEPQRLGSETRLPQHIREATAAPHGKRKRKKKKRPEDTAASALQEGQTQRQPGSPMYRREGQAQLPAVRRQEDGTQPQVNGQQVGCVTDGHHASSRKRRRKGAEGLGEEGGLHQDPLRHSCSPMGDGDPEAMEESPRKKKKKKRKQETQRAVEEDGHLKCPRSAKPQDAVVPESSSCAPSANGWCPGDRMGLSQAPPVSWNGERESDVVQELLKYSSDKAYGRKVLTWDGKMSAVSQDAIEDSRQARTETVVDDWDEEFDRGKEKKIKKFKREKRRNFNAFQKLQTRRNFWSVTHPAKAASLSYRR
Procedure, shortened: as §1

USP38 = molecular target: T2, USP38 (UniProt Q8NB14)
T2 sequence (whole entry): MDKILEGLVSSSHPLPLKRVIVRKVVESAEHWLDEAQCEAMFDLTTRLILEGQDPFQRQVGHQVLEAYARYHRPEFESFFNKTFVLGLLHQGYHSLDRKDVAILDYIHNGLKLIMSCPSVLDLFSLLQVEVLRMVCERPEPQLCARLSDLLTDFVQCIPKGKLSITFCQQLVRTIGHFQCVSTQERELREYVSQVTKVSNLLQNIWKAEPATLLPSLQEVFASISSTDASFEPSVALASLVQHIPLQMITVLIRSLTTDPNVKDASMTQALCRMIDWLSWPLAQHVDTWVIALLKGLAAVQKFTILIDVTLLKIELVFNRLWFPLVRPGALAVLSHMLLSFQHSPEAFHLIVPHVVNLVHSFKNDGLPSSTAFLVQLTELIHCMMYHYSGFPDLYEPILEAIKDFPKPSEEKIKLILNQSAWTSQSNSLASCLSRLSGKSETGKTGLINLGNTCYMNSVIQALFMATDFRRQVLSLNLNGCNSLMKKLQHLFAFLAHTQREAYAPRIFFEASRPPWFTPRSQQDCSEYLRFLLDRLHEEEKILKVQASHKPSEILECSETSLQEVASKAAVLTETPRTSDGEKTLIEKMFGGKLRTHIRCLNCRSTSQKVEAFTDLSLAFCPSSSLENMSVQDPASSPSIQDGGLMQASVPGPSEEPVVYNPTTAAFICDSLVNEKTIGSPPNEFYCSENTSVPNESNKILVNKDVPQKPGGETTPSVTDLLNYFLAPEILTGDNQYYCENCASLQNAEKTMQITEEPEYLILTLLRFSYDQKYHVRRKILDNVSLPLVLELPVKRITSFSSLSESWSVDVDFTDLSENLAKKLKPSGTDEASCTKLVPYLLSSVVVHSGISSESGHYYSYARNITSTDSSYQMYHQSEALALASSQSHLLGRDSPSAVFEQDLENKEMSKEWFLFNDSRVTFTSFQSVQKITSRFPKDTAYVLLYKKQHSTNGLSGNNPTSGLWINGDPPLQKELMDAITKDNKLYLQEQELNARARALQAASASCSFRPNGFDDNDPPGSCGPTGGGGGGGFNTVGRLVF
Procedure, shortened: as §1

USP39 = molecular target: T3, USP39 (UniProt Q53GS9)
T3 sequence (whole entry): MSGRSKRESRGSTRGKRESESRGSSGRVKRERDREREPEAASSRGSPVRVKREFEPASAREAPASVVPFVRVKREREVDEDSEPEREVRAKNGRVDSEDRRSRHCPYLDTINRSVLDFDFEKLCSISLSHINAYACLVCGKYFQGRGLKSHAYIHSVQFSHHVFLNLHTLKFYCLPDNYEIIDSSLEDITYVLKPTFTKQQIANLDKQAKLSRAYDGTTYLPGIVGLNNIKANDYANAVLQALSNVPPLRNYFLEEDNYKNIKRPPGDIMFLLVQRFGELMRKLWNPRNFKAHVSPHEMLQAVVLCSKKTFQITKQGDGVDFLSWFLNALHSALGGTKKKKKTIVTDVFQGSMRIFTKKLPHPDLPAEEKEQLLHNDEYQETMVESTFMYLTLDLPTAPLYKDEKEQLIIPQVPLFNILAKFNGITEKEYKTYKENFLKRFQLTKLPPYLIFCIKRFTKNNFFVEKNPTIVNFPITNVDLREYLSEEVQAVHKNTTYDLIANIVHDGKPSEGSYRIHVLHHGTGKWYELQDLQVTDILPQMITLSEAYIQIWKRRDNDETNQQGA
Procedure, shortened: as §1

USP4 = molecular target: T4, USP4 (UniProt Q13107)
T4 sequence (whole entry): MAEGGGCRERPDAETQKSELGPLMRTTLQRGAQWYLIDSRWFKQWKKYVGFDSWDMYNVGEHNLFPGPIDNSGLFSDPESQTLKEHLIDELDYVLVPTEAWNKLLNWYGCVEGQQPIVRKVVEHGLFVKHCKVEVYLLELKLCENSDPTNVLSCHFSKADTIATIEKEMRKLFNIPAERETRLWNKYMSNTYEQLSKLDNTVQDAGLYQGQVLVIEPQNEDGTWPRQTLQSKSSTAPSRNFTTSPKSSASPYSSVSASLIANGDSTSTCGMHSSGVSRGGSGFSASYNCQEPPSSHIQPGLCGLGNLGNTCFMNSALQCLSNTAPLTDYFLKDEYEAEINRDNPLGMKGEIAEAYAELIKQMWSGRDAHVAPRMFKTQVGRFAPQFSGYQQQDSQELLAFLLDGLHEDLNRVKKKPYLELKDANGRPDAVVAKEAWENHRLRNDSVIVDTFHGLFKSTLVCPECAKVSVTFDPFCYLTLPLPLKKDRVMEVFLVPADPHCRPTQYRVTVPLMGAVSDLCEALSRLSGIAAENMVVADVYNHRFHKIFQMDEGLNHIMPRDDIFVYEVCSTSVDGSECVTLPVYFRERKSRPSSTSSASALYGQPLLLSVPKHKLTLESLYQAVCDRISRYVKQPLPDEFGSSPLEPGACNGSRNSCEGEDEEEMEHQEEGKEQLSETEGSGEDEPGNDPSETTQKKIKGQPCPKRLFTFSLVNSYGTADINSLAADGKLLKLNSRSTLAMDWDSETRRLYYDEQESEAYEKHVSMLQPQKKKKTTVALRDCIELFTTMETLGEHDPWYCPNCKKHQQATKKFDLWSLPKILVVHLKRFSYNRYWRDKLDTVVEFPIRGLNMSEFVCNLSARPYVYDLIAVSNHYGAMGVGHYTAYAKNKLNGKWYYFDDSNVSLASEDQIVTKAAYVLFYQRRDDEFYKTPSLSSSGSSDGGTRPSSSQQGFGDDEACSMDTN
Procedure, shortened: as §1

Measured: log2 ratio of Biotin-Ahx-Ub-VS probe labelling

USP34, sequence (Q70CQ2 whole entry, the tested form may be a part): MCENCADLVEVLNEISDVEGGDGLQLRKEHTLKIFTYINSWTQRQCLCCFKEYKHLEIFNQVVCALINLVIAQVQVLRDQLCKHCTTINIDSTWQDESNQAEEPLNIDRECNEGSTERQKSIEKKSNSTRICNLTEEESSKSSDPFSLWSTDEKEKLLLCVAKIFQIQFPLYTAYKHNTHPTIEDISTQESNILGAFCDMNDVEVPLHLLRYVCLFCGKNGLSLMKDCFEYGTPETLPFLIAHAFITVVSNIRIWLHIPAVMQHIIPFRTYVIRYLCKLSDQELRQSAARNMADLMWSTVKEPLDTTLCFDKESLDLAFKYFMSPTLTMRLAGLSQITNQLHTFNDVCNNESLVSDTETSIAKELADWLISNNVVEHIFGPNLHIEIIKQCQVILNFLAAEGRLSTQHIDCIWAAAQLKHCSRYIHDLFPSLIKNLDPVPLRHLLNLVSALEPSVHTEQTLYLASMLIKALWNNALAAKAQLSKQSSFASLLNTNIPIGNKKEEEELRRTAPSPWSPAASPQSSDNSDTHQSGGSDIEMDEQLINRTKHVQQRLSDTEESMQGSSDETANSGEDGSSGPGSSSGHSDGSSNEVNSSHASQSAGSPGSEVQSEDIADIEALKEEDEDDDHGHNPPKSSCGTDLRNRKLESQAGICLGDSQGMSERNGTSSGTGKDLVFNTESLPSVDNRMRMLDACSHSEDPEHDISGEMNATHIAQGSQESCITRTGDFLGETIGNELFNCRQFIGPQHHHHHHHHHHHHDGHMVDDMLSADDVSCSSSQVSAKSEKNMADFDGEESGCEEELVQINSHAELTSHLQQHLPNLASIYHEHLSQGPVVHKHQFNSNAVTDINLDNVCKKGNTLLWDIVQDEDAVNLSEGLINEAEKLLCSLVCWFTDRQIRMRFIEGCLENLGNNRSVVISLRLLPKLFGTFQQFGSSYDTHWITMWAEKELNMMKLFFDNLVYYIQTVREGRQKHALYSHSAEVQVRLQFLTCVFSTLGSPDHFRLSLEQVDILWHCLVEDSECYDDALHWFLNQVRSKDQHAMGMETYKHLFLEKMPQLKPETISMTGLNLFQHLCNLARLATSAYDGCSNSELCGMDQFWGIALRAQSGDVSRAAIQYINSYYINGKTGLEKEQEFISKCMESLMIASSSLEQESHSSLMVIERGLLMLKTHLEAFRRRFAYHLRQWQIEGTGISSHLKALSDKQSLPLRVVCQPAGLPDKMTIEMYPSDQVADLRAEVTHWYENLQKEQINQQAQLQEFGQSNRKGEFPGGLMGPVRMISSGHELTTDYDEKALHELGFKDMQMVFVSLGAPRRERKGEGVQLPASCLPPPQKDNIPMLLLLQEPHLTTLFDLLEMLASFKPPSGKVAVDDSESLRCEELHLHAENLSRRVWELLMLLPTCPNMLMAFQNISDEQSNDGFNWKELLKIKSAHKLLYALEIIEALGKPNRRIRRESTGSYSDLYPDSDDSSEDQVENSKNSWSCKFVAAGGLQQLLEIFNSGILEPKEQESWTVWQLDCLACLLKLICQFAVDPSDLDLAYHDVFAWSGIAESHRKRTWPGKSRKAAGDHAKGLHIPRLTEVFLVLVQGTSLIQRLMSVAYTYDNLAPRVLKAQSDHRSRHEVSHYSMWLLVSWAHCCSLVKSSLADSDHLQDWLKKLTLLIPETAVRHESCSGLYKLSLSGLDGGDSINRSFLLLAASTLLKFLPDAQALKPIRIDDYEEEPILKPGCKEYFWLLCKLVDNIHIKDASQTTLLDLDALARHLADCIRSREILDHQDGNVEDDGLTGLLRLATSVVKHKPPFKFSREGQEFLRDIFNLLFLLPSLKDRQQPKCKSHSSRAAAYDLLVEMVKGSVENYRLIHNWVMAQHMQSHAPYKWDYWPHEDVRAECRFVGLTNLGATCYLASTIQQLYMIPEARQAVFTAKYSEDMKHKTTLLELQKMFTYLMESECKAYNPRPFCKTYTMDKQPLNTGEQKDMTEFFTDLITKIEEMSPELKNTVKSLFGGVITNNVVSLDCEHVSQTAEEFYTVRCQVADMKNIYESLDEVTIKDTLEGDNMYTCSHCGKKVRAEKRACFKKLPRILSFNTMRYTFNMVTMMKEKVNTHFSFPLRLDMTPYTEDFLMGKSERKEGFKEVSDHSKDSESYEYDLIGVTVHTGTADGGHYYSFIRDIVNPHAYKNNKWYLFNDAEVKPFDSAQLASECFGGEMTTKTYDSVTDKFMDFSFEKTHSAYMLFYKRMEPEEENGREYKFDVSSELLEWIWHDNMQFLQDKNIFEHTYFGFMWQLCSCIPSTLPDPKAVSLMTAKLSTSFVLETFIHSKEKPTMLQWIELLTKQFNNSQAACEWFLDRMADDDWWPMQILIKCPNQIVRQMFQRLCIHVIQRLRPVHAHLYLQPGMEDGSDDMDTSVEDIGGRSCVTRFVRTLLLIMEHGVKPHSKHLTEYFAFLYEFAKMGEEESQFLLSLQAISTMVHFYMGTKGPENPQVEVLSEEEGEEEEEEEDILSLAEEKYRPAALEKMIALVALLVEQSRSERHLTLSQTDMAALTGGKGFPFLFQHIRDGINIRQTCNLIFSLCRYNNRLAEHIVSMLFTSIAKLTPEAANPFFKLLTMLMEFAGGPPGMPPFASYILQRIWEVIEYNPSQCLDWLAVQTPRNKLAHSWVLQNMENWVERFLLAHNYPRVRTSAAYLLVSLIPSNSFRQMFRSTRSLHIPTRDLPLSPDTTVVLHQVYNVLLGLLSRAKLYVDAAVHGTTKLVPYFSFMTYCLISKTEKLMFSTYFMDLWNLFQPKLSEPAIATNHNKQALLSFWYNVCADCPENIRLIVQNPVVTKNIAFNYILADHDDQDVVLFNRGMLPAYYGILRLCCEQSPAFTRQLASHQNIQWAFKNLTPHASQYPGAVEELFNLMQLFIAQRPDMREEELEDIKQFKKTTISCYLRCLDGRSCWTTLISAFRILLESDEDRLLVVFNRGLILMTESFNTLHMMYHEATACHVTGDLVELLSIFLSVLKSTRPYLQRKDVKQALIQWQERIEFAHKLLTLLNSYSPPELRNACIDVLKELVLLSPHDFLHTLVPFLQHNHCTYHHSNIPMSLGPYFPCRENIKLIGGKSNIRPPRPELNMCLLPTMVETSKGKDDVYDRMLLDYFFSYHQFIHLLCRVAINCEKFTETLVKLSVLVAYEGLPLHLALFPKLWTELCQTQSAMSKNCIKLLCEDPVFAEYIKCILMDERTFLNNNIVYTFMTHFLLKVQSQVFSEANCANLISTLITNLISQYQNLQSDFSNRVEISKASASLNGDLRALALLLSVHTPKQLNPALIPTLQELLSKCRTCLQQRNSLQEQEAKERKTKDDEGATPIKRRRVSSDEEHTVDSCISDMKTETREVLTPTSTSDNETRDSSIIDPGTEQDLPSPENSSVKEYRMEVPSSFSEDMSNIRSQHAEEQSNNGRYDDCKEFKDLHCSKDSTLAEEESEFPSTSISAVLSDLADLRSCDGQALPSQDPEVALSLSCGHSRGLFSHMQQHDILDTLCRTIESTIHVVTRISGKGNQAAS

CN(C)C(=O)c1ccc(NC(=O)CCl)cc1
inactive: USP34 -0.218 | USP36 0.00972 | USP38 -0.0389 | USP39 0.0586 | USP4 -0.323
